Results: PubChem BioAssay (NCATS)
Inconclusive results are not listed. Values without a mark were called inactive. The source made the active and inactive calls. The call rests on the fitted dose curve; in most records, active means well fitted cell-killing curve with a large enough effect; inconclusive means small, poorly fitted or top-dose-only effect, or effect the other way; inactive means no such curve, though single readings can be large or run the other way.

Assay: Viability qHTS for spleen associated tyrosine kinase inhibitor (SYKi) naive MV4-11 cells (AID 1963823); further: nearly all actives have a fitted effect of over 40% in size
Conditions: MV4-11 AML viability, CellTiter-Glo luminescence, 72 h; series mostly up to 45 µM; viability (% of control): at the top concentration
In short: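 qHTS, SYK inhibitor-naive MV4-11; 500 cells/well; 72 hr compound exposure, 37 C; CellTiter-Glo added, 10 min RT; luminescence read.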
Potency means the concentration at half of the fitted maximal effect.

SMILES | Potency | viability (% of control)
CC(=O)CC(=O)Nc1ccc(Cl)c(C(F)(F)F)c1 | 9.2 µM (active) | –
CC(=O)OCC1=C[C@@H]2OC(=O)C3=CO[C@@H](O[C@@H]4O[C@H](CO)[C@@H](O)[C@H](O)[C@H]4O)[C@H]1[C@@H]32 | – | 60.2% [at 17.3 µM]
C=C1CC23CC1CCC2C12OC(=O)C(C)(C(O)C(O)C1O)C2C3C(=O)O (stereo not drawn) | – | 74.8%
N#CCc1ccc(O)cc1O[C@@H]1O[C@H](CO)[C@@H](O)[C@H](O)[C@H]1O | – | 78%
O=C(O)c1ccnc(-c2cc(C(=O)NCCc3ccccc3)ccn2)c1 | – | 76.4%
C=C1C(=O)OC2/C=C(\CO)CC/C=C(\C=O)C(OC)C(OC(=O)C(C)CC)C12 (stereo not drawn) | 10 µM (active) | –
CC(C)COc1ccc(CNC(=O)N(Cc2ccc(F)cc2)C2CCN(C)CC2)cc1 | 18.4 µM (active) | –
CC1=C(c2ccc(O)cc2)[C@H](c2ccc(OCCN3CCCCC3)cc2)Oc2cc(O)ccc21 | 8.33 µM (active) | –
O=C(c1ccccc1)c1c(O)cc(O)cc1O[C@@H]1O[C@H](CO)[C@@H](O)[C@H](O)[C@H]1O | – | 76.1%
C/C=C1/CC2C(=O)Nc3cc(O)c(OC)cc3C(=O)N2C1 (stereo not drawn) | 16.1 µM (active) | –
CC(C)c1cc2c(c(O)c1O)[C@@]13CCCC(C)(C)C1[C@@H](O)[C@@H]2OC3=O (stereo partly drawn) | 4.53 µM (active) | –
COC(=O)C[C@@H]1C(C(=O)O)=CO[C@@H](O[C@@H]2O[C@H](CO)[C@@H](O)[C@H](O)[C@H]2O)/C1=C\COC(=O)/C=C/c1ccc(O)c(OC)c1 | – | 83.6% [at 17.3 µM]
CC1=CC(=O)CC(C)(C)C1CO[C@@H]1O[C@H](CO)[C@@H](O)[C@H](O)[C@H]1O (stereo partly drawn) | – | 73.7%
CC1=CC(=O)CC(C)(C)C1/C=C/C(C)OC1OC(COC2OCC(O)C(O)C2O)C(O)C(O)C1O (stereo not drawn) | – | 57.1% [at 17.3 µM]
COc1ccc(C2=NC(c3ccc(Cl)cc3)C(c3ccc(Cl)cc3)N2C(=O)N2CCNC(=O)C2)c(OC(C)C)c1 (stereo not drawn) | 16.4 µM (active) | –
C/C=C/C=C/C=C/C(=O)O[C@@H]1[C@@H](OC)C2=C(C(=O)N(C(C)C(=O)O)C2)[C@@]2(C)CCCC(C)(C)[C@H]12 (stereo partly drawn) | – | 70.5% [at 17.3 µM]
N[C@@]1(C(=O)O)CC[C@H]2[C@H](C(=O)O)[C@H]21 | – | 99.8%

SMILES | Potency | viability (% of control)
COC(=N)c1nc2ccc3ncnc(Nc4ccc(F)cc4Br)c3c2s1 | 1.46 µM (active) | –
CCC(C)C1NC(=O)C(Cc2ccccc2)NC(=O)C(CCCCCC(=O)C(O)CO)NC(=O)C2CCCCN2C1=O (stereo not drawn) | 2.43 µM (active) | –
C[C@@H]1C[C@@H]2O[C@H]2/C=C\C=C\C(=O)Cc2c(Cl)c(O)cc(O)c2C(=O)O1 | 0.0404 µM (active) | –
CCOC(=O)OCC/C(SC(=O)OCC)=C(\C)N(C=O)Cc1cnc(C)nc1N | – | 51.5%
CC1(C)CC[C@]2(C(=O)O[C@@H]3O[C@H](CO)[C@@H](O)[C@H](O)[C@H]3O)CC[C@]3(C)C(=CCC4[C@@]5(C)C[C@@H](O)[C@H](O)[C@](C)(C=O)C5CC[C@]43C)[C@@H]2[C@@H]1O (stereo partly drawn) | – | 76.5% [at 17.3 µM]
COc1ccc(CCO[C@@H]2O[C@H](CO[C@@H]3OC[C@H](O)[C@H](O)[C@H]3O)[C@@H](O)[C@H](O)[C@H]2O)cc1 | – | 84.6% [at 17.3 µM]
COc1cc(O[C@@H]2O[C@H](CO[C@H]3OC[C@](O)(CO)[C@H]3O)[C@@H](O)[C@H](O)[C@H]2O)cc(OC)c1O | – | 90.4% [at 17.3 µM]
COc1cc2nc(C3CC3)nc(N3CCN(c4ccccc4OC)CC3)c2cc1OC | 16.4 µM (active) | –
CC1=C(C(=O)O[C@@H]2O[C@H](COC3OCC(O)C(O)C3O)[C@@H](O)[C@H](O)[C@H]2O)C(C)(C)CCC1 (stereo partly drawn) | – | 61.4% [at 17.3 µM]
C[C@]1(O)CC[C@@H]2C(C(=O)O)=CO[C@@H](O[C@@H]3O[C@H](CO)[C@@H](O)[C@H](O)[C@H]3O)[C@@H]21 | – | 74.1%
C=C1OC2CC(C(=O)O)C=CC2NC1=O (stereo not drawn) | – | 61.3%
Cc1ccc(NS(=O)(=O)c2cc3c(cc2N[C@@H](C)CO)NC(=O)CC3)cc1C | 20.6 µM (active) | –
COc1cc2c(cc1NS(=O)(=O)c1ccc(Br)cc1C)n(C)c(=O)n2C | 2.31 µM (active) | –
CN(C)c1ccc(Nc2c3ccc(NC(=O)CCN4CCCC4)cc3nc3cc(NC(=O)CCN4CCCC4)ccc23)cc1 | 5.17 µM (active) | –
Cn1cc(-c2cnc3ccc4ccc(CS(=O)(=O)NCc5ccccn5)cc4c(=O)c3c2)cn1 | 14.6 µM (active) | –
CC(C)(C)c1ccc(S(=O)(=O)Nc2ccc(-n3ccnc3)cc2)cc1 | 10.3 µM (active) | –
